In PubChem BioAssay (NCATS) one finds Potency data, which are given here for 40 molecules.

Each structure is given as a SMILES string. Results filed as inconclusive are left out. Where a call stands in place of a potency, no number is given. Calls of active or inactive are those of the source. The call rests on the fitted dose curve; in most records, active means well fitted curve in the direction sought with a large enough effect; inconclusive means small, poorly fitted or top-dose-only effect, or another doubt; inactive means no such curve, though single readings can be large; an effect the other way counts as inactive or inconclusive.

One assay addresses Aldehyde dehydrogenase, mitochondrial (Homo sapiens) (UniProt P05091). The assay can be described thus: qHTS for Inhibitors of the Aldehyde Dehydrogenase Family (ALDH2) Primary screen (AID 2061308). Further: nearly all actives have a fitted effect of over 55% in size. Particulars: ALDH2 enzyme inhibition qHTS, 1536-well; series mostly up to 56 µM.
For the molecule `CC(C)(O)c1ccn2c(-c3ccc(F)c(-c4ccc(F)cc4C#N)c3)cnc2c1F`, the Potency result is “inactive”.

As for `COc1ccccc1N1CCN(CC[C@@](C)(C(=O)C2CCCCC2)c2ccccc2)CC1`, the Potency result was “inactive”.

Regarding `O=C1CSc2ccccc2N1Cc1cccc(C(F)(F)F)c1`, the Potency entry was “inactive”.

Turning to `CCOc1ccc(CCNC(=O)c2cc3sc(Cl)cc3n2C)cc1OCC`, the Potency result is “inactive”.

Turning to `CCOC(=O)C(CCc1ccccc1)NC1CSC(c2cccs2)CN(CC(=O)O)C1=O` (stereo not given), the Potency entry is “inactive”.

`c1ccc(CN(CC2=NCCN2)c2ccccc2)cc1`: the Potency entry was “inactive”.

In the case of `CC(F)(F)CN1CCOc2c(nn(-c3ccccc3Cl)c2-c2ccc(Cl)cc2)C1=O`, the Potency result was “inactive”.

Turning to `Cc1ccc(N2CCN(CCC3NC(=O)c4ccccc43)CC2)cc1C` (stereo not given), the Potency result is “inactive”.

Regarding `CO[C@@H]1[C@@H](O[C@H]2O[C@@H](C)[C@H](O[C@@H]3C[C@](C)(O)[C@H](O)[C@@H](C)O3)[C@@H](N(C)C)[C@@H]2O)[C@@H](CC=O)C[C@@H](C)[C@@H](O[C@H]2CC[C@H](N(C)C)[C@H](C)O2)/C=C/C=C/C[C@@H](C)OC(=O)C[C@H]1O`, the Potency result was “inactive”.

On to `c1ccc(-c2csc(N3CCOCC3)n2)cc1`, for which the Potency entry was “inactive”.

As for `Cc1cc(CN)cc(C)c1NC(=O)c1ccc(-c2cc(Cl)ccc2Cl)o1`, the Potency entry is “inactive”.

As to `CC(=O)SCC(=O)c1ccc(NS(=O)(=O)c2ccc(OCCCN(C)C)cc2)nc1`, the Potency entry is “inactive”.

Turning to `O=C(/C=C/c1c(C(=O)O)[nH]c2cc(Cl)cc(Cl)c12)Nc1ccccc1`, the Potency entry was “inactive”.

Consider `CC(C)c1ccc(NC(=O)Cn2cnc3c2c(=O)n(C)c(=O)n3C)cc1`, for which the Potency result was “inactive”.

`COc1ccc(C2Sc3ccccc3N(CCN(C)C)C(=O)C2OC(C)=O)cc1` (stereo not given): the Potency result is “inactive”.

On to `COc1ccccc1CN[C@H]1CCCN[C@H]1c1ccccc1`, for which the Potency entry is “inactive”.

Consider `COc1cnc(-n2cnc(C)n2)c2[nH]cc(C(=O)C(=O)N3CCN(C(=O)c4ccccc4)CC3)c12`, for which the Potency entry was “inactive”.

Turning to `N#CC(c1ccnc(OCc2ccc(CN3CCOCC3)cc2)n1)c1nc2ccccc2s1` (stereo not given), the Potency entry was “inactive”.

In the case of `COc1cc(Br)c(S(=O)(=O)Nc2ccc(C(F)(F)F)c(O[C@@H]3CCN(C)C3)c2)cc1OC`, the Potency result was “inactive”.

With `Oc1ccc([C@H]2COc3cc(O)ccc3C2)cc1`, the Potency entry was “inactive”.

On to `Cc1onc(-c2ccccc2)c1C(=O)N1CCN(c2ccc([N+](=O)[O-])cc2Cl)CC1`, for which the Potency entry was “inactive”.

As to `CCCCC(=O)N1c2ccccc2NC2=C(C(=O)CCC2)C1c1ccccc1Cl` (stereo not given), the Potency entry was “inactive”.

Regarding `CO[C@H]1C=CO[C@@]2(C)Oc3c(C)c(O)c4c(O)c(c5c(c4c3C2=O)NC2(CCN(CC(C)C)CC2)N=5)=NC(=O)C(C)=CC=C[C@H](C)[C@H](O)[C@@H](C)[C@@H](O)[C@@H](C)[C@H](OC(C)=O)[C@H]1C`, the Potency entry is “inactive”.

Regarding `CN(C)CCCNc1nc(CN2CCN(C(c3ccc(Cl)cc3)c3ccc(Cl)cc3)CC2)nc2ccccc12`, the Potency result is “inactive”.

Regarding `CCCCNc1nc(N)c2[nH]c(=O)n(Cc3ccc(OCCN(C)C)nc3)c2n1`, the Potency entry was “inactive”.

As for `Cc1oc2nc3c(c(NC(=O)CN4CCCC4=O)c2c1C)CCCC3`, the Potency entry is “inactive”.

Take `CN[C@H](CNC(=O)N1CCC[C@@H]([C@@H](OCCNC(=O)OC)c2cccc(Cl)c2)C1)C[C@H]1CCCOC1`: the Potency result was “inactive”.

For `CCO[C@H]1CN(C2CCC(O)(c3ccc4c(c3)OCO4)CC2)C[C@@H]1NC(=O)CNC(=O)c1cccc(C(F)(F)F)c1` (stereo not given in full), the Potency entry was “inactive”.

As to `CCn1c(=O)n([C@H]2CCCN(c3nccc(-c4cc5ccccc5o4)n3)C2)c2ccccc21`, the Potency entry was “inactive”.

Regarding `COCc1c(Cl)ccc2c1CC[C@H]2c1ncc[nH]1`, the Potency entry is “inactive”.

Turning to `CN(C)[C@@H]1CCc2[nH]c3ccc(NC(=O)c4ccc(F)cc4)cc3c2C1`, the Potency entry is “inactive”.

In the case of `O=C(COc1ccc(Cl)cc1)NC1CCC(NC(=O)COc2ccc(Cl)cc2)CC1` (stereo not given), the Potency entry is “inactive”.

With `Cc1ccc(NC(=O)C(=O)NC2CC(C)(C)NC(C)(C)C2)cc1`, the Potency entry was “inactive”.

`CC1(C)CCC(C)(C)c2cc(C#Cc3ccc(C(=O)O)cc3)ccc21`: the Potency entry is “inactive”.

As to `CCn1c2ccccc2c2cc(CNC)ccc21`, the Potency result is “inactive”.

Turning to `COC1CCN(c2cccc(-c3cc(NC(C)=O)nc(-n4nc(C)cc4C)n3)n2)CC1`, the Potency result was “inactive”.

Regarding `FC(F)(F)c1nnc2c(Sc3ccccc3)nc3ccc(Cl)cc3n12`, the Potency entry is “inactive”.

Take `COc1ccccc1N1CCN(c2ncnc3n[nH]c(Br)c23)CC1`: the Potency entry is “inactive”.

In the case of `COc1cc(C(=O)NCC2(N(C)C)CCCC2)cc(OC)c1OCc1ccccc1`, the Potency result is “inactive”.

Turning to `Cc1cc(OCCCS(C)(=O)=O)cc(C)c1-c1cccc(COc2ccc3c(c2)OCC3CC(=O)O)c1` (stereo not given), the Potency result is “inactive”.

The next assay addresses Retinaldehyde dehydrogenase 3 (Homo sapiens) (UniProt P47895). Kind of assay: qHTS for Inhibitors of the Aldehyde Dehydrogenase Family (ALDH1A3) Validation screen (AID 2061312). Further: nearly all actives have a fitted effect of over 45% in size. Particulars: ALDH1A3 enzyme inhibition qHTS validation, fluorescence; series mostly up to 84.7 µM. Background: Quantitative high-throughput screening tests each substance at several concentrations.
On to `CC(C)(O)c1ccn2c(-c3ccc(F)c(-c4ccc(F)cc4C#N)c3)cnc2c1F`, for which the Potency entry was “inactive”.

Take `COc1ccccc1N1CCN(CC[C@@](C)(C(=O)C2CCCCC2)c2ccccc2)CC1`: the Potency entry is “inactive”.

`O=C1CSc2ccccc2N1Cc1cccc(C(F)(F)F)c1`: the Potency result is “inactive”.

Regarding `CCOc1ccc(CCNC(=O)c2cc3sc(Cl)cc3n2C)cc1OCC`, the Potency result is “inactive”.

As to `CCOC(=O)C(CCc1ccccc1)NC1CSC(c2cccs2)CN(CC(=O)O)C1=O` (stereo not given), the Potency entry is “inactive”.

In the case of `c1ccc(CN(CC2=NCCN2)c2ccccc2)cc1`, the Potency entry is “inactive”.

Take `CC(F)(F)CN1CCOc2c(nn(-c3ccccc3Cl)c2-c2ccc(Cl)cc2)C1=O`: the Potency result was “inactive”.

Regarding `Cc1ccc(N2CCN(CCC3NC(=O)c4ccccc43)CC2)cc1C` (stereo not given), the Potency result was “inactive”.

Turning to `CO[C@@H]1[C@@H](O[C@H]2O[C@@H](C)[C@H](O[C@@H]3C[C@](C)(O)[C@H](O)[C@@H](C)O3)[C@@H](N(C)C)[C@@H]2O)[C@@H](CC=O)C[C@@H](C)[C@@H](O[C@H]2CC[C@H](N(C)C)[C@H](C)O2)/C=C/C=C/C[C@@H](C)OC(=O)C[C@H]1O`, the Potency entry is “inactive”.

For `c1ccc(-c2csc(N3CCOCC3)n2)cc1`, the Potency entry is “inactive”.

Regarding `Cc1cc(CN)cc(C)c1NC(=O)c1ccc(-c2cc(Cl)ccc2Cl)o1`, the Potency entry was “inactive”.

For the molecule `CC(=O)SCC(=O)c1ccc(NS(=O)(=O)c2ccc(OCCCN(C)C)cc2)nc1`, the Potency entry was “inactive”.

`O=C(/C=C/c1c(C(=O)O)[nH]c2cc(Cl)cc(Cl)c12)Nc1ccccc1`: the Potency entry was “inactive”.

Consider `CC(C)c1ccc(NC(=O)Cn2cnc3c2c(=O)n(C)c(=O)n3C)cc1`, for which the Potency entry is “inactive”.

As for `COc1ccc(C2Sc3ccccc3N(CCN(C)C)C(=O)C2OC(C)=O)cc1` (stereo not given), the Potency result is “inactive”.

Consider `COc1ccccc1CN[C@H]1CCCN[C@H]1c1ccccc1`, for which the Potency entry is “inactive”.

Regarding `COc1cnc(-n2cnc(C)n2)c2[nH]cc(C(=O)C(=O)N3CCN(C(=O)c4ccccc4)CC3)c12`, the Potency entry is “inactive”.

Regarding `N#CC(c1ccnc(OCc2ccc(CN3CCOCC3)cc2)n1)c1nc2ccccc2s1` (stereo not given), the Potency entry was “inactive”.

For the molecule `COc1cc(Br)c(S(=O)(=O)Nc2ccc(C(F)(F)F)c(O[C@@H]3CCN(C)C3)c2)cc1OC`, the Potency entry is “inactive”.

For `Oc1ccc([C@H]2COc3cc(O)ccc3C2)cc1`, the Potency entry is “inactive”.

As to `Cc1onc(-c2ccccc2)c1C(=O)N1CCN(c2ccc([N+](=O)[O-])cc2Cl)CC1`, the Potency result was “inactive”.

Take `CCCCC(=O)N1c2ccccc2NC2=C(C(=O)CCC2)C1c1ccccc1Cl` (stereo not given): the Potency result was “inactive”.

In the case of `CO[C@H]1C=CO[C@@]2(C)Oc3c(C)c(O)c4c(O)c(c5c(c4c3C2=O)NC2(CCN(CC(C)C)CC2)N=5)=NC(=O)C(C)=CC=C[C@H](C)[C@H](O)[C@@H](C)[C@@H](O)[C@@H](C)[C@H](OC(C)=O)[C@H]1C`, the Potency entry is “inactive”.

In the case of `CN(C)CCCNc1nc(CN2CCN(C(c3ccc(Cl)cc3)c3ccc(Cl)cc3)CC2)nc2ccccc12`, the Potency result was “inactive”.

As to `CCCCNc1nc(N)c2[nH]c(=O)n(Cc3ccc(OCCN(C)C)nc3)c2n1`, the Potency entry was “inactive”.

As for `Cc1oc2nc3c(c(NC(=O)CN4CCCC4=O)c2c1C)CCCC3`, the Potency result is “inactive”.

For `CN[C@H](CNC(=O)N1CCC[C@@H]([C@@H](OCCNC(=O)OC)c2cccc(Cl)c2)C1)C[C@H]1CCCOC1`, the Potency entry is “inactive”.

For the molecule `CCO[C@H]1CN(C2CCC(O)(c3ccc4c(c3)OCO4)CC2)C[C@@H]1NC(=O)CNC(=O)c1cccc(C(F)(F)F)c1` (stereo not given in full), the Potency entry is “inactive”.

In the case of `CCn1c(=O)n([C@H]2CCCN(c3nccc(-c4cc5ccccc5o4)n3)C2)c2ccccc21`, the Potency entry is “inactive”.

In the case of `COCc1c(Cl)ccc2c1CC[C@H]2c1ncc[nH]1`, the Potency entry was “inactive”.

Consider `CN(C)[C@@H]1CCc2[nH]c3ccc(NC(=O)c4ccc(F)cc4)cc3c2C1`, for which the Potency result is “inactive”.

`O=C(COc1ccc(Cl)cc1)NC1CCC(NC(=O)COc2ccc(Cl)cc2)CC1` (stereo not given): the Potency entry is “inactive”.

Regarding `Cc1ccc(NC(=O)C(=O)NC2CC(C)(C)NC(C)(C)C2)cc1`, the Potency result was “inactive”.

For `CC1(C)CCC(C)(C)c2cc(C#Cc3ccc(C(=O)O)cc3)ccc21`, the Potency entry is “inactive”.

`CCn1c2ccccc2c2cc(CNC)ccc21`: the Potency entry is “inactive”.

Turning to `COC1CCN(c2cccc(-c3cc(NC(C)=O)nc(-n4nc(C)cc4C)n3)n2)CC1`, the Potency result was “inactive”.

In the case of `FC(F)(F)c1nnc2c(Sc3ccccc3)nc3ccc(Cl)cc3n12`, the Potency result was “inactive”.

For the molecule `COc1ccccc1N1CCN(c2ncnc3n[nH]c(Br)c23)CC1`, the Potency entry is “inactive”.

Regarding `COc1cc(C(=O)NCC2(N(C)C)CCCC2)cc(OC)c1OCc1ccccc1`, the Potency result is “inactive”.

In the case of `Cc1cc(OCCCS(C)(=O)=O)cc(C)c1-c1cccc(COc2ccc3c(c2)OCC3CC(=O)O)c1` (stereo not given), the Potency entry is “inactive”.
